Assay outcomes as filed in PubChem.
Compounds with a hit are over-represented: about 5.4% of the library has one in this group of screens.
Beta apoptosis: beta cell apoptosis inhibition; INS-1E cytokine-induced death, ATP luminescence, 48 h; percent of positive-control rescue, neutral wells zero; protection from apoptosis, % (concentration not given with the values); 0.8% of 300,000 active;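 active = Every replicate reaches about 75%, or at least half do and their mean reaches it too, limit read from the data; inconclusive = At least half of replicates reach the limit but their mean does not; inactive = Under half of replicates reach the limit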;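 also: 0% = cytokine-treated negative control wells and 100% = positive control rescue; higher means more ATP so stronger rescue from cytokine killing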
SKKanGAS inh: SKKanGAS growth inhibition; S. pyogenes SKKanGAS, kanamycin growth, BacTiter-Glo, 6 h; inhibition, % at 7.5 µM; 1.3% of 300,000 active; AID 1662;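 active = mean replicate score, as percent of positive control median, at least 50; inconclusive = mean below 50 but one replicate at or above 50; inactive = mean and every replicate below 50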;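 also: strain carries kanamycin resistance gene driven by streptokinase promoter and grows in 40 µg/ml kanamycin; loss of luminescence reflects streptokinase promoter inhibition or plain growth inhibition; 0% = median of DMSO wells and 100% = positive control at its reference dose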
CSC inhib: blocks cancer stem cells; cancer stem cell-like cells viability, luminescence; inhibition, % at 7.5 µM; 1.1% of 300,000 active; AID 2717; in the data active = inhibition above about 75%; inconclusive = no clear call, values can overlap the other calls; tested in HMLE shEcad cells
Calb FLC: affects C. albicans growth with fluconazole; growth inhibition, % (concentration not given with the values); C. albicans CaCi-2 (fluconazole-resistant clinical isolate) + fluconazole, Alamar Blue growth, 48 h; 0.57% of 300,000 active;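 active = growth inhibition above about 58% in most replicates, limit read from the data, passing the limit was not always enough; inconclusive = exactly half the replicates above a set limit; inactive = most replicates below a set limit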;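 also: all wells also contain fluconazole at 8 µg/ml as a sub-toxic cotreatment; 0% = median of DMSO wells and 100% = median of geldanamycin control wells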
Mdm2-MdmX inh: human Mdm2/MdmX binding inhibition | SaOS-2 split-luciferase Mdm2/MdmX complementation, luminescence | inhibition, % at 8 µM | AID 485346 | O15151+Q00987 | 3% of 330,000 active;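 active = inhibition of at least 50% at 8 µM in the primary screen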
MPTP block: permeability transition pore inhibition | 1.4% of 360,000 active | inhibition, % at 10 µM | isolated mouse mitochondria, Ca2+ swelling absorbance, 30 min;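 active = inhibition of 50% or more, scaled per plate between neutral and stimulator controls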;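 also: 0% = DMSO wells given calcium and 100% = 1 mM EGTA wells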
Mdm2 MdmX conf: human Mdm2/MdmX binding inhibition, confirmed; shares compounds with Mdm2-MdmX inh; luminescent assay; inhibition, % at 8 µM; 55% of 10,000 active; AID 489028; in the data active = inhibition above about 40%
Full FLuc ctr: full-length luciferase inhibition in Mdm2/MdmX counter-screen; 77% of 6,200 active; shares compounds with Mdm2-MdmX inh; AID 504607; SaOS-2 full-length luciferase counterscreen, luminescence; inhibition, % at 8 µM;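 active = mean inhibition at 8 µM reaching about 37%, which flags the compound as non-specific, limit read from the data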;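 also: p53-null SaOS-2 cells with luciferase driven by a doxycycline-inducible promoter; compound on cells about two nights before reading with doxycycline added after day one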
MPTP counter: Rhodamine 123 counter-screen of mitochondrial pore hits; shares compounds with MPTP block; isolated mitochondria, membrane potential, Rhodamine 123 fluorescence; inhibition, % at 10 µM; 78% of 5,000 active; AID 624504; in the data active = inhibition above about 22%;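 also: 0% = DMSO vehicle and 100% = positive control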
MPTP abs DR: MPTP inhibition, dose response swelling confirmation. shares compounds with MPTP block. isolated mitochondria swelling, absorbance. IC50, µM. 58% of 780 active. AID 651561; in the data active = IC50 below about 20 µM
MPTP counter DR: counter-screen for mitochondrial permeability transition pore inhibitors, dose response; AID 651564; IC50, µM; isolated mitochondria counterscreen, fluorescence read-out; shares compounds with MPTP block; 49% of 780 active; in the data active = IC50 below about 80 µM
* hit, by the source's call.

Screening C/C(=C\CCC1(C)C2CC3C(C2)C31C)C(=O)O (configuration not stated) returned SKKanGAS inh 2, CSC inhib -1, Calb FLC 3, Mdm2-MdmX inh -26 and MPTP block 5.
CC(C)(C)OC(=O)N[C@@H](Cc1ccccc1)C(=O)N[C@@H](CO)[C@H](O)[C@@H]1C[C@@H]1C(=O)NC1CC1 was read as Beta apoptosis -2, SKKanGAS inh 1, CSC inhib 14, Calb FLC -7, Mdm2-MdmX inh 10 and MPTP block -1.
N#Cc1c(Cl)nsc1NC(=O)c1ccccc1 was read as Beta apoptosis 78*, SKKanGAS inh 22, CSC inhib 46, Calb FLC 106*, Mdm2-MdmX inh 76*, MPTP block 78*, Mdm2 MdmX conf 52*, Full FLuc ctr 71* and MPTP counter 89*.
COc1ccc(NC(=O)Nc2ccc3c(c2)N(C)C(=O)CS3)cc1Cl was read as SKKanGAS inh 18, CSC inhib 17, Calb FLC 2, Mdm2-MdmX inh 59*, MPTP block 93*, Mdm2 MdmX conf 42*, Full FLuc ctr 53* and MPTP counter 68*.
For CCOC(=O)c1cc([N+](=O)[O-])sc1NC(=O)c1ccc(S(=O)(=O)N2CC3(C)CC2CC(C)(C)C3)cc1 (configuration not stated) the results were Beta apoptosis 32, SKKanGAS inh 3, CSC inhib 44, Calb FLC -5, Mdm2-MdmX inh 95*, MPTP block 91*, Mdm2 MdmX conf 51*, Full FLuc ctr 57*, MPTP counter 4, MPTP abs DR 2.4* and MPTP counter DR <2.5*.
`CCCCNc1c(-c2cccc(-c3ccc(OC)cc3)c2)nc2cc(C)ccn12` gave Beta apoptosis 56, Mdm2-MdmX inh 92*, MPTP block 63*, Mdm2 MdmX conf -1 and MPTP counter 102*.
Screening Cn1nc([N+](=O)[O-])c2c(-c3nc4ccccc4s3)c(N)n(C3CCCCC3)c2c1=O returned Beta apoptosis -4, SKKanGAS inh 2, CSC inhib 24, Calb FLC -17, Mdm2-MdmX inh 51*, MPTP block 72*, Mdm2 MdmX conf 6, MPTP counter 6, MPTP abs DR inactive and MPTP counter DR 43*.
Screening O=C(NNc1nc(-c2ccccc2)cs1)c1cccs1 returned Beta apoptosis -1, SKKanGAS inh 22, CSC inhib 21, Calb FLC 7, Mdm2-MdmX inh 37 and MPTP block 1.
For CCCCNc1cc(C)nc(NCc2ccccc2)n1 the results were Beta apoptosis 104*, SKKanGAS inh -4, CSC inhib 38, Calb FLC -4, Mdm2-MdmX inh 67*, MPTP block 104*, Mdm2 MdmX conf 60*, Full FLuc ctr 39* and MPTP counter 131*.
COc1ccc(NC(=O)CSc2nnc(C)n2C2CC2)cc1S(=O)(=O)N1CCOCC1 was read as Beta apoptosis -1, CSC inhib 7, Mdm2-MdmX inh -16 and MPTP block -1.
`COC(=O)C1=C(C)N(Cc2ccccc2)C(=NCc2cccc(Cl)c2)N[C@H]1c1cccc(F)c1` gave Beta apoptosis 98*, CSC inhib 134*, Mdm2-MdmX inh 100*, MPTP block 86*, Mdm2 MdmX conf 60*, Full FLuc ctr 11 and MPTP counter -9.
`Cc1cccc(N(C)S(=O)(=O)c2ccc3[nH]cc(C(=O)N4CCOCC4)c(=O)c3c2)c1` gave SKKanGAS inh 1, CSC inhib -17, Calb FLC 2, Mdm2-MdmX inh 13 and MPTP block 1.
Screening COc1ccc(CCNC(=O)c2c(-c3ccccc3Cl)noc2C)cc1 returned SKKanGAS inh -14, Calb FLC 19, Mdm2-MdmX inh -2 and MPTP block 0.
COc1ccc(-c2cc(=O)oc3cc(OCC(C)=O)ccc23)cc1 was read as Beta apoptosis 2, SKKanGAS inh 49, CSC inhib -5, Calb FLC 10, Mdm2-MdmX inh 12 and MPTP block -1.
For CC(C)Nc1nc2c(c(=O)n(C)c(=O)n2C)n1C the results were Beta apoptosis -1, SKKanGAS inh -3, CSC inhib 4, Calb FLC 0, Mdm2-MdmX inh 5 and MPTP block -1.
`COc1ccc(NC(=O)c2cc([N+](=O)[O-])ccc2O)cc1` gave Beta apoptosis 57, SKKanGAS inh 74*, CSC inhib 82*, Calb FLC 83*, Mdm2-MdmX inh 81*, MPTP block 92*, Mdm2 MdmX conf 76*, Full FLuc ctr 53* and MPTP counter 95*.
Screening N#Cc1cc(O)c(-n2nnc3ccccc32)cc1C#N returned SKKanGAS inh -7, CSC inhib -2, Calb FLC 17, Mdm2-MdmX inh 16 and MPTP block 0.
`CCCCOC(=O)CSC(=S)N(C)Cc1cccs1` gave Beta apoptosis -7, SKKanGAS inh 0, CSC inhib -7, Calb FLC 0, Mdm2-MdmX inh -23 and MPTP block 0.
Screening COC(=O)C1=C(C(=O)OC)[C@@H]2N(Cc3ccccc3)c3ccccc3[C@@]23C[C@@H](C(=O)OC)N(C(=O)CC(C)C)C3=N1 returned Beta apoptosis 12, SKKanGAS inh 7, CSC inhib 22, Calb FLC 9, Mdm2-MdmX inh 4 and MPTP block 0.
For CCc1ccc(NC(=O)C2CCCN(S(=O)(=O)c3cccs3)C2)cc1 (configuration not stated) the results were Beta apoptosis -8, SKKanGAS inh 21, CSC inhib 16, Calb FLC 1, Mdm2-MdmX inh 35 and MPTP block 1.
For CC(NCCC(c1ccccc1)c1ccccc1)c1ccccc1 (configuration not stated) the results were Beta apoptosis 19, SKKanGAS inh 2, CSC inhib 18, Mdm2-MdmX inh 58*, MPTP block 94*, Mdm2 MdmX conf 16 and MPTP counter -2.
